PubChem BioAssay
Active and inactive are the calls of the source.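 Rule for the calls, unless noted: active = visually confirmed hit in the image check and inhibition above 20%; inconclusive = visually confirmed hit but inhibition not above 20%; inactive = no visual hit in the image check.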

What was measured:
[1] = inhibitors of TNFa-induced NFkB p65 translocation, primary screen, imaging, HUVEC, MLSMR starter and 10KST1 sets (AID 438;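 active = inhibition above 20% together with a positive visual image hit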;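 note: compound added about 3h40 before a 20 min TNFalpha stimulation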;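 for inhibition: signal is the nuclear over cytoplasmic p65 intensity ratio per well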); details: HUVEC TNFa-induced p65 nuclear translocation; cell count: measured here: nuclei count (cytotoxicity indicator), at 2.08 µM unless noted; inhibition: at 2 µM, stronger effect = higher value unless noted
[2] = reduction of polyQ htt aggregates in cells – imaging, exon1htt(103Q)mCFP cells, high-content imaging, primary screen (AID 483;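 active = visual image review flags a hit and inhibition of aggregation exceeds 20%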;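 note: compound exposure lasted 3 days before fixation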;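 for nuclei count: percent of the per-plate median nuclei count of sample wells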); details: exon1htt(103Q)mCFP cell line, aggregate imaging, at 2 µM; inhibition of aggregation: stronger effect = higher value; nuclei count: measured here: cell count, toxicity
[3] = endothelial E-selectin expression blockers – imaging, HUVEC, immunofluorescence, MLSMR starter and 10KST1 sets, primary screen (AID 487); details: HUVEC TNFalpha-induced E-selectin immunofluorescence imaging, at 2 µM; inhibition: stronger effect = higher value; nuclei count: measured here: cell number, toxicity;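 for inhibition: signal is fraction of cell area covered by stained E-selectin grains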;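 for nuclei count: 100% = median nuclei count of all wells on the same plate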
[4] = molecular target: Voltage-gated potassium channel subunit beta-2 (Rattus norvegicus) (UniProt P62483); assay: inhibitors of rat Kvbeta2 reductase activity – biochemical, NADPH fluorescence, primary screen (AID 622;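 active = fluorescence slope higher than the sample average by over 3 SD, cut at about -0.22 in these data, passing the limit was not always enough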;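 note: slope of raw intensity against log time taken from 70 to 1610 s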); details: recombinant KvBeta, 4-cyanobenzaldehyde reduction, at 10 µM, stronger effect = higher value
Chain of Voltage-gated potassium channel subunit beta-2 (Rattus norvegicus) (P62483 whole entry, looked up): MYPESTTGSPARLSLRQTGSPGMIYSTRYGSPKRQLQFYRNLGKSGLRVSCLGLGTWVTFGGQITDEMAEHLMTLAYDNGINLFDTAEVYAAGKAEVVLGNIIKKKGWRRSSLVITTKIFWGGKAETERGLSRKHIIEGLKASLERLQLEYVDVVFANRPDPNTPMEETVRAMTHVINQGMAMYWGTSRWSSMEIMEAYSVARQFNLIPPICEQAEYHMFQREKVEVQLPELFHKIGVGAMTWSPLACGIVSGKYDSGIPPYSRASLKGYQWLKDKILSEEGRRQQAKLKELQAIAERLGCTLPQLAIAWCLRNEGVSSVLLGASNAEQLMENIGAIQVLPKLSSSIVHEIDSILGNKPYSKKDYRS

[5] = molecular target: Voltage-gated potassium channel subunit beta-2 (Rattus norvegicus) (UniProt P62483); assay: enhancers of rat Kvbeta2 NADPH turnover – biochemical, NADPH fluorescence, primary screen (AID 623;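 active = NADPH fluorescence slope more negative than the mean of all samples by about 3 SD, 99.7% confidence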;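 note: fluorescence intensity change per second fitted from 20 to 320 s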); details: Recombinant KvBeta, NADPH fluorescence decrease slope, 10 min; at 10 µM; stronger effect = lower value
[6] = molecular target: Alpha-2C adrenergic receptor (Homo sapiens) (UniProt P18825); assay: compounds altering alpha2C-coupled GIRK flux – cell-based, HEK293 alpha2C/GIRK1/2, thallium flux, primary screen (AID 624;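 active = fluorescence slope after compound addition differing from the mean of all screened samples at 99.7% confidence, in either direction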;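 note: slope of fluorescence ratio to pre-addition baseline per second over 15 to 24 s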); details: thallium flux BTC fluorescence, at 10 µM, actives lie on both sides
Chain of Alpha-2C adrenergic receptor (Homo sapiens) (P18825 whole entry, looked up): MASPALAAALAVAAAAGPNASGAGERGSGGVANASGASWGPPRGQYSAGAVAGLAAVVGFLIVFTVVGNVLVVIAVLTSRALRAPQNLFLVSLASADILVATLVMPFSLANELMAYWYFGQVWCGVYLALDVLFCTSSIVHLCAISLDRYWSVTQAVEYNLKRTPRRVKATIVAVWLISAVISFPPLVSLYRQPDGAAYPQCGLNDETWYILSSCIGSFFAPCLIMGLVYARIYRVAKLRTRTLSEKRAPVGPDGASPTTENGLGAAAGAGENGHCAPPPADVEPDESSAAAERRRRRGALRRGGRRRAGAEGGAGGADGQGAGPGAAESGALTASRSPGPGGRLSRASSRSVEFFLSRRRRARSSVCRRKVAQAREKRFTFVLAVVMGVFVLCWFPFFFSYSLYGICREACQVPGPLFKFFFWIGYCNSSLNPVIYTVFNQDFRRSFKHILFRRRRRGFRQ

[7] = blockers of RIG-like receptor reporter activation – cell-based, Sendai virus stimulus, luciferase, 10K MLSCN set, TLR/RLR signaling modifier project, primary screen (AID 602276;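 active = inhibition at or above 50% at 10 µM; inactive = inhibition below 50%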;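 note: firefly luciferase from ISG56 promoter only with Renilla not read in this screen; 0% = Sendai virus plus DMSO and 100% = medium plus DMSO without virus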); details: HEK293 RL24 IRF3 luciferase reporter, at 10 µM, stronger effect = higher value
[8] = TLR3 IRF3 reporter activation blockers – cell-based, poly I:C stimulus, luciferase, 10K MLSCN set, primary screen (AID 602277;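 active = inhibition of the reporter signal at or above 50%; inactive = inhibition below 50%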); details: HEK293-TLR3 RL24 IRF3 luciferase reporter, at 10 µM, stronger effect = higher value
[9] = Primary imaging screen for DUSP6 inhibitors that restore phospho-Erk in transfected HeLa cells, chemical complementation (AID 609;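 active = compounds giving at least 50% inhibition in the cell-based MKP-3 phosphatase rescue imaging test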;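 for inhibition: phospho-Erk level distribution per well compared with pooled transfected vehicle control wells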); details: HeLa MKP-3 transfected, phospho-Erk imaging KS statistic, at 10 µM
[10] = molecular target: Dual specificity protein phosphatase 6 (Homo sapiens) (UniProt Q16828); assay: as above; details: HeLa MKP-3 transfected, phospho-Erk imaging KS statistic, at 10 µM, stronger effect = higher value
Chain of Dual specificity protein phosphatase 6 (Homo sapiens) (Q16828 whole entry, looked up): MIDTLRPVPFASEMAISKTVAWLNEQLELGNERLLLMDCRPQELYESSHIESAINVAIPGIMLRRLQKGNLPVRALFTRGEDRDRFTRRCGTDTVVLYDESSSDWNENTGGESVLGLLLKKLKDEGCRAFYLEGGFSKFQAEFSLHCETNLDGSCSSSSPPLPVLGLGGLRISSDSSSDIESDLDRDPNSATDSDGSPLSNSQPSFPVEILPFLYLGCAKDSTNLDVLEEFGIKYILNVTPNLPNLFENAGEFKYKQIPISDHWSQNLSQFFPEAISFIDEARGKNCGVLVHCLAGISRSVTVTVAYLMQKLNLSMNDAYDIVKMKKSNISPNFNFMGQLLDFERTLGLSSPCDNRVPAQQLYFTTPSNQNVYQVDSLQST

[11] = molecular target: Muscarinic acetylcholine receptor M4 (Homo sapiens) (UniProt P08173); assay: M4-linked GIRK flux change, two-sided – cell-based, HEK293 M4/GIRK, thallium flux, BTC-AM, M4 allosteric agonist project, primary screen (AID 625;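 active = fluorescence slope after compound addition differing from the mean of all tested samples at 99.7% confidence, mostly higher but some lower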;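 note: thallium influx through GIRK channels coupled to M4 in HEK293 cells with BTC-AM dye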); details: at 10 µM, actives lie on both sides
Chain of Muscarinic acetylcholine receptor M4 (Homo sapiens) (P08173 whole entry, looked up): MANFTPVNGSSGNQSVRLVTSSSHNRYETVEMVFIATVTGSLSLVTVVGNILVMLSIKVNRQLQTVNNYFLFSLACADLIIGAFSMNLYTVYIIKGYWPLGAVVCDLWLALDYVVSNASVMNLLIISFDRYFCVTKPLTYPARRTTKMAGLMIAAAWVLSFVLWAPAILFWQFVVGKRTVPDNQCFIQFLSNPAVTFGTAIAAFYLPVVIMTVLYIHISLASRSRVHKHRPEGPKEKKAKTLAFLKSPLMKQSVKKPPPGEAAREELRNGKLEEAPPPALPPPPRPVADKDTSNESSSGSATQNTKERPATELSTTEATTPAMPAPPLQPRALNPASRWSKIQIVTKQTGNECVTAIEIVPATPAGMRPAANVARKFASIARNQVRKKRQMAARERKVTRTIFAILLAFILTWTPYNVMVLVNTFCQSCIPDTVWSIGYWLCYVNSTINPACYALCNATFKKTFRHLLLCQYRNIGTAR

[12] = inhibitors of larval lipid processing in zebrafish, primary screen, whole organism, PED6 fluorescence, gall bladder and intestine (AID 686;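 active = a full or partial loss of lipid-probe fluorescence in the fish gall bladder, intestine or both, judged by eye; inactive = no fluorescence loss, or compound toxic to the fish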;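 note: larvae 5 to 7 days old with five fish per well; signal comes from phospholipase A2 cleavage of quenched PED6 carried via bile; overnight exposure to compound and PED6 before scoring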); details: Zebrafish larvae PED6 lipid processing, fluorescence scoring
[13] = loss of swimming-algae plug formation – whole organism, Chlamydomonas reinhardtii, WT vs cilia-less mutant, absorbance, 96-well, primary screen (AID 463189;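 active = inhibition at or above 50% relative to wild type and mutant plate controls; inactive = inhibition below 50%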;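 note: 0% = wild type cc124 cells in DMSO and 100% = ciliumless bld1 mutant cells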); details: Chlamydomonas reinhardtii gravitaxis, OD600 absorbance, 2 days; at 10 µM; stronger effect = higher value
[14] = measured here: cell density z-score
[15] = measured here: nuclear c-Myc green intensity z-score
[16] = measured here: nuclear pErk red intensity z-score, stronger effect = higher value

Row | SMILES | cell count [1] | inhibition [1] | inhibition of aggregation [2] | nuclei count [2] | inhibition [3] | nuclei count [3] | fluorescence slope [4] | NADPH fluorescence slope [5] | slope [6] | inhibition [7] | inhibition [8] | z-score [9, 14] | z-score [9, 15] | z-score [9, 16] | inhibition [10] | fluorescence slope [11] | outcome [12] | inhibition [13]
1 | O=C1CC(N2CCC(n3c(=O)[nH]c4ccccc43)CC2)C(=O)N1c1ccc(F)cc1 (centres undefined) | 366 | 3.6% (inactive) | 6.3% (inactive) | 90.7% | -52.5% (inactive) | 93.7% | -0.315 (inactive) | 1.5e-05 (inactive) | 0.0029 (inactive) | 6.41% (inactive) | 18.8% (inactive) | – | – | – | – | – | – | –
2 | COc1ccc(C2SCC(=O)Nc3c2c(=O)[nH]n3C2CCCCCC2)cc1 (centres undefined) | 564 | -7.2% (inactive) | – | – | 70.4% (inactive) | 96% | -0.478 (inactive) | -3e-05 (inactive) | – | – | – | 1.06 | 0.0384 | -1.4 | 2.71% (inactive) | 0.007 (inactive) | inactive | 29.9% (inactive)
3 | CCCCc1nc(N2CCNCC2)c(C#N)c2c1CSC(C)(C)C2 | 519 | -12.8% (inactive) | – | – | -143% (inactive) | 135% | -0.49 (inactive) | -0.000122 (inactive) | – | – | – | 0.415 | -0.261 | 0.643 | 7.42% (inactive) | 0.00482 (inactive) | inactive | 55.2% (active)
4 | COc1ccccc1-n1c(O)c(C=NCCCn2ccnc2)c(=O)[nH]c1=O | 752 | 3.4% (inactive) | – | – | -23.3% (inactive) | 150% | -0.426 (inactive) | -4.1e-05 (inactive) | – | – | – | -0.173 | -0.884 | 0.0227 | 7.83% (inactive) | 0.00527 (inactive) | inactive | 5.72% (inactive)
5 | COc1ccc(C(=O)C(C)(C)NO)cc1 | 653 | -4.6% (inactive) | 12.4% (inactive) | 94.3% | -81.1% (inactive) | 119% | -0.62 (inactive) | 1.3e-05 (inactive) | 0.00701 (inactive) | 12.6% (inactive) | 26.7% (inactive) | – | – | – | – | – | – | –
6 | CCCCNC(=O)c1c(N)n(CCCOC)c2nc3ccccc3nc12 | 447 | 14.6% (inactive) | 16.7% (inactive) | 95% | 0.8% (inactive) | 111% | -0.245 (inactive) | -2.4e-06 (inactive) | 0.00654 (inactive) | -5.16% (inactive) | -28.3% (inactive) | – | – | – | – | – | – | –
7 | O=C(c1cccs1)C1CN2CCC1CC2 (centres undefined) | 582 | -15.9% (inactive) | 1.5% (inactive) | 75.5% | 7.9% (inactive) | 110% | -0.485 (inactive) | 3e-05 (inactive) | 0.00316 (inactive) | -7.76% (inactive) | 20.7% (inactive) | – | – | – | – | – | – | –
8 | CN1CCN(c2nc3ccccc3c(=O)n2-c2ccccc2)CC1 | 568 | -2.3% (inactive) | -4.9% (inactive) | 70.3% | -3.5% (inactive) | 102% | -0.57 (inactive) | -2.8e-05 (inactive) | 0.00748 (inactive) | 845% [above what the read-out allows, likely interference] (active) | 50.1% (active) | – | – | – | – | – | – | –
9 | CCCCCCOc1ccc(CN2CCN(C)CC2)cc1 | 302 | -5% (inactive) | 2.1% (inactive) | 107% | -127% (inactive) | 128% | -0.46 (inactive) | -0.000138 (inactive) | 0.00769 (inactive) | 25.8% (inactive) | 8.4% (inactive) | – | – | – | – | – | – | –
10 | N=C(N)c1c(O)n(C2CCCCC2)c(=O)n(C2CCCCC2)c1=O | 460 | -13.4% (inactive) | -10.9% (inactive) | 102% | -11% (inactive) | 89.8% | -0.502 (inactive) | -1.1e-05 (inactive) | 0.00599 (inactive) | 16.7% (inactive) | 31.3% (inactive) | – | – | – | – | – | – | –
11 | CC#CP(=O)(OCC)C(O)(c1ccccc1)C(F)(F)F (centres undefined) | 621 | 12.5% (inactive) | 4.9% (inactive) | 90.8% | -29.4% (inactive) | 110% | -0.621 (inactive) | 5.6e-07 (inactive) | 0.0037 (inactive) | 15% (inactive) | 23.4% (inactive) | – | – | – | – | – | – | –
12 | Cc1ccc(C(=O)C2CN3CCC2CC3)cc1 (centres undefined) | 882 | -7.3% (inactive) | -13.1% (inactive) | 103% | -84.2% (inactive) | 111% | -0.441 (inactive) | -2.3e-05 (inactive) | 0.00351 (inactive) | 11.9% (inactive) | 43.4% (inactive) | – | – | – | – | – | – | –
13 | CC(C)(C)P(=O)(c1ccncc1)N1CCCC1 (centres undefined) | 520 | -2.4% (inactive) | -2.3% (inactive) | 113% | -21% (inactive) | 115% | -0.275 (inactive) | -4.3e-05 (inactive) | 0.00562 (inactive) | 14.9% (inactive) | 22.7% (inactive) | – | – | – | – | – | – | –
